Among all 310,000 compounds or so, about 14,000 (4.5%) showed an effect of 50% or more. Effects have a minus sign here. For the sample, strong results were picked, then their nearest neighbours and some compounds at random.
molecular target: human ether-à-go-go-related gene (hERG) potassium channel (human, UniProt Q12809); assay: primary screen, population patch clamp on CHO cells stably expressing hERG; higher = less effect of the substance
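Also: peak tail current of the secondary pulse compared with the same well before compound.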

Sequence of human ether-à-go-go-related gene (hERG) potassium channel (Q12809 whole entry, looked up): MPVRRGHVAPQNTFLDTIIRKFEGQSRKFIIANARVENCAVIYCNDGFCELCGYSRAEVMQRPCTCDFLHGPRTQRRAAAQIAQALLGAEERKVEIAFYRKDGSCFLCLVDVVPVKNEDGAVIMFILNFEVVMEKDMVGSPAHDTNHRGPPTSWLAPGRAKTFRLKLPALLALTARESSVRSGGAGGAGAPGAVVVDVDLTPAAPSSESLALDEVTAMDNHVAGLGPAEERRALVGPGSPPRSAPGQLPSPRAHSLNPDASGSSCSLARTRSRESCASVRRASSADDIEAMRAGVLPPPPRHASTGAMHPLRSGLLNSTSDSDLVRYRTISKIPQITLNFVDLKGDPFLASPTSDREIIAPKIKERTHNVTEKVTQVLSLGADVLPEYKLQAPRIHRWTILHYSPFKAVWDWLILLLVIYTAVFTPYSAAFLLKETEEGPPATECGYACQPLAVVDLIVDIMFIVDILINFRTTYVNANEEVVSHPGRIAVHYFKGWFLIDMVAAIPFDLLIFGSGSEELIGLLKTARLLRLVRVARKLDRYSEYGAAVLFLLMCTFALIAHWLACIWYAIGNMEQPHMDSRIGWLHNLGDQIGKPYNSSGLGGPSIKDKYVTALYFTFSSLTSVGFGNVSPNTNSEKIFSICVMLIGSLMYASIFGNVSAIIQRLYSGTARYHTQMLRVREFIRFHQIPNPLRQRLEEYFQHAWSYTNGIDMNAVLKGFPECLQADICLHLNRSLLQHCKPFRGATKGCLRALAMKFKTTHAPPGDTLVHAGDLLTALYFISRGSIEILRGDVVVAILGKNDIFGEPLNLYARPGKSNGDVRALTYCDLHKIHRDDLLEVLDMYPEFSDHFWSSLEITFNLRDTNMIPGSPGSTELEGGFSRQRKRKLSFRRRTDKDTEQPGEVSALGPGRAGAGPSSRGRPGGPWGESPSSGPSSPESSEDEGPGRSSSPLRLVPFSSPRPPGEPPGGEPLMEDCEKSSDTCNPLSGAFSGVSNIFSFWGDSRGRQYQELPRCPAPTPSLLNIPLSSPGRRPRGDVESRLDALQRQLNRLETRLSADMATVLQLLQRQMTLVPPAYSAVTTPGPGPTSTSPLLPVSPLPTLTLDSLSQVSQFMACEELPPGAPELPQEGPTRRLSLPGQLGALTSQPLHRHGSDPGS

Row | Compound | hERG current change (%, negative = inhibition) at 10uM [%]
1 | CN(C)S(=O)(=O)N1CCN(c2ccccc2)CC1 | -1.78
2 | COc1cccc(CN2CCN(c3cccc(C(F)(F)F)c3)CC2)c1OC | -23.9
3 | Cc1ccc(C(=O)N/C(=C\c2ccco2)C(=O)NCc2cccnc2)cc1 | -65.2
4 | COc1ccc(OCC(=O)N2CCN(C(=O)c3ccc(F)cc3)CC2)cc1 | -20.2
5 | Oc1ccccc1C1=Nc2ccccc2N=C(c2ccco2)C1 | -12.7
6 | COc1cccc(C(C(=O)NC2CCCC2)N(C(=O)c2ccco2)c2cccc(C(C)=O)c2)c1OC (centres unmarked) | 13.9
7 | CN1CCc2c(n(CC(O)CN(CCO)CCO)c3ccccc23)C1=O.Cl (centres unmarked) | 6.94
8 | Cc1cc(NC(=O)CSCC(=O)Nc2cc(Cl)ccc2N2CCN(C)CC2)no1 | -25.7
9 | O=C(CCN1CCN(c2ccccn2)CC1)Nc1ccc(F)cc1 | -42.5
10 | CN1CCC(=O)N([C@H](CSc2ccccc2)c2ccccc2)CC1 | -64.9
11 | Cc1ccc(CN2CCN(Cc3cccn3-c3ccccn3)CC2CCO)o1 (centres unmarked) | -66.1
12 | COC(=O)c1ccc(N2CCOCC2)c(NC(=O)c2cccs2)c1 | -5.27
13 | O=C(CCNS(=O)(=O)c1cccc2nonc12)N1CCN(c2cccc(Cl)c2)CC1 | -50.6
14 | C=C(C)Cn1c(N2CC(C)CC(C)C2)nc2c1c(=O)[nH]c(=O)n2C (centres unmarked) | 2.46
15 | COc1cc2c(cc1OC)CN(c1nc(CN3CCCCC3)nc3sc4c(c13)CCCC4)CC2 | -81.2
16 | CO/N=C/c1cccn1-c1nccc(N(C)C)c1C#N | -2.01
17 | N#Cc1ccc(COC(=O)c2ccc3c(c2)OCO3)cc1 | -27.4
18 | COc1ccc(S(=O)(=O)NCc2cccs2)cc1 | 2.67
19 | O=[N+]([O-])c1ccc(-c2c(O)c3ccccc3c3nc4ccccc4nc23)cc1 | 18
20 | COc1ccc(/C=C(/NC(=O)c2ccccc2)C(=O)N2CCCC2)cc1 | 2.89
21 | COc1ccc(N2CCN(C(=O)Cn3c(=O)c4cccn4c4cccnc43)CC2)cc1 | -15.3
22 | Cc1nc2nc(COc3ccccc3)[nH]n2c(=O)c1Cc1ccccc1 | 0.308

Row | Compound | hERG current change (%, negative = inhibition) at 10uM [%]
23 | COc1cccc(C(c2c(C)[nH]n(-c3ccccc3)c2=O)c2c(C)[nH]n(-c3ccccc3)c2=O)c1O | -4.28
24 | N#Cc1ccc(S(=O)(=O)NC2CCN(Cc3ccccc3)CC2)cc1 | -31.8
25 | CCOc1ccc(N2C(=O)CC(N3CCN(c4ccc([N+](=O)[O-])cc4)CC3)C2=O)cc1 (centres unmarked) | -28.3
26 | CC(=O)c1ccc(C(=O)NC2CC(C)(C)Cc3c2cnn3-c2ccccc2)cc1 (centres unmarked) | -21.8
27 | Cc1c(C#N)c(NC(=O)CCl)n(Cc2cccs2)c1C | -11.4
28 | C=CCn1c(COc2ccccc2)nc2ccccc21 | -7.62
29 | CC(C)n1cnc2c(N(C)c3ccccc3)nc(N(CCN(C)C)Cc3ccccc3)nc21 | -73.1
30 | Cc1nc2c(o1)CCc1ccccc1C2N1CCN(C)CC1.O=C([O-])/C=C\C(=O)[O-] (centres unmarked) | 12.4
31 | CCOc1ccc(OCC)c(NC(=O)CN2CCN(C(=O)c3ccco3)CC2)c1 | -59
32 | Cc1cccc(C)c1NC(=O)C(c1cccs1)N(Cc1ccco1)C(=O)Cn1nnc2ccccc21 (centres unmarked) | 14.4
33 | COc1cc([N+](=O)[O-])ccc1NC(=O)NCc1ccco1 | 10.9
34 | O=C(CCSCCC(=O)NCc1ccco1)NCc1ccco1 | 6.38
35 | Cc1ccccc1C(=O)Nc1ccc2nc3n(c(=O)c2c1)CCC3 | -9.1
36 | O=C(NCc1ccccn1)/C(=C/c1ccco1)NC(=O)c1ccccc1 | -10
37 | Cn1cccc1CC(=O)NNC(=O)Nc1ccccc1F | 7.76
38 | O=C(/C=C/c1ccccc1)NC(=O)c1ccccc1O | 9.95
39 | Oc1ccc(-c2nnc(SCc3ccccc3)o2)cc1 | -8.15
40 | COc1ccc(CCNC(=S)Nc2ccc(C)cc2C)cc1 | 2.89
41 | NC(=O)CCC(=O)N1CCCC(C(=O)c2ccc(C(F)(F)F)cc2)C1 (centres unmarked) | 1
42 | CCN(CC)S(=O)(=O)c1ccc(OC(C)C)nc1 | -1.16
43 | O=C(CNC(=O)c1cccs1)N/N=C/c1cccc(Cl)c1 | -5.74
44 | O=c1c(Oc2ccccc2F)coc2cc(OCc3cnn(-c4ccccc4)c3)ccc12 | -55

— article PMC4336329 (PLoS ONE, 2015)
